Measured values taken from PubChem BioAssay.
Records with an inconclusive call do not appear. The source made the active and inactive calls.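 How the source made its calls, unless noted: active means growth inhibition above 25% in both replicates, a cutoff set 3 SD above the mean; inconclusive means above 25% in only one replicate; inactive means the rest.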

Experiments:
[1] = Her2 expression decrease, cell viability multiplex – SKBR3 breast tumor cells, AlphaScreen, ATP viability, primary screen (AID 461;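 active means Her2 level under about 52% in both replicate screens, with viability over 70% of control, limit read from the data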;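 on Her2 level: lower value means less Her2 protein in the cells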;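 on viability: percent of carrier control wells set as 100% viability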); conditions: SKBR3 Her2 protein level, 18-24 h, measured here: SKBR3 viability, ATP luminescence, at 10 µM
[2] = biological target: Receptor tyrosine-protein kinase erbB-2 (Homo sapiens) (UniProt P04626); assay: as above; conditions: 18-24 h, at 10 µM, stronger effect = lower value
[3] = reduced viability of SK-BR-3 breast cancer cells – cell-based, 24 h, human, pilot screen (AID 572;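 active means viability at or below 10% of carrier control in both of two separate runs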;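 further: compound exposure lasted between 18 and 24 h rather than exactly 24 h; 100% = carrier-treated control wells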); conditions: SK-BR-3 viability, CellTiter-Glo luminescence, at 10 µM, stronger effect = lower value
[4] = HUVEC growth inhibition – cell-based, human, primary screen (AID 575;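 active means viability at or below 30% in both replicate assays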;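 further: 100% = median of untreated cell wells with 0.1% DMSO on each plate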); conditions: HUVEC proliferation, CellTiter-Glo luminescence, 72 h; at 10 µM; stronger effect = lower value
[5] = H69AR cell proliferation blockers – human, duplicate replicates, primary screen (AID 580;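 active means viability at or under a set limit in both replicates, limit being median viability minus 3 SD, cut at about 48% in these data, passing the limit was not always enough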;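 further: 100% = mean luminescence of untreated wells and 0% = no signal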); conditions: H69AR lung tumor cells viability, ATP luminescence, 72 h; at 10 µM; stronger effect = lower value
[6] = MRP1 drug-resistance reversers in H69AR cells – cell-based, doxorubicin co-treatment, pilot screen (AID 601;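 active means viability loss from added drug above about 55%, and viability with drug at most 40%, in both replicates, limit read from the data, passing the limit was not always enough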); conditions: CellTiter-Glo, 72 h, at 10 µM; for differential viability (reversal): stronger effect = higher value
[7] = yeast transport mutant growth inhibition pilot in 384-well plates, post-Golgi transport modulator project (AID 636; in the data active means inhibition above about 31%); conditions: absorbance 615 nm, about 18 h, stronger effect = higher value
[8] = growth suppression of yeast trafficking mutant, preliminary HTS, modulators of trafficking downstream of Golgi apparatus project, 1536-format plate, OD 615 nm (AID 637; in the data active means inhibition above about 30%); conditions: yeast transport mutant growth, absorbance 615 nm, 18 h; stronger effect = higher value
[9] = S. cerevisiae growth inhibition in permissive medium (OD615), pilot counter-assay for S. cerevisiae lifespan shortening project, permissive growth control (AID 705); conditions: OD615, 24 h, at 10 µM, stronger effect = higher value
[10] = S. cerevisiae growth inhibition in restrictive medium, OD615, pilot screen, restrictive growth control, yeast lifespan reduction project (AID 706;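 active means growth inhibition above a set limit, 3 SD over mean compound inhibition, in both replicates, cut at about 43% in these data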;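 further: modified DeaD lifespan yeast strain shifted to restrictive glucose medium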); conditions: OD615, 48 h, at 10 µM, stronger effect = higher value
[11] = doxorubicin toxicity protection in MRP-1 cells – H69AR cells, CellTiter-Glo, duplicate, MRP-1 activator project, pilot screen (AID 807;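 active means viability increase at or above a cutoff of the median across tested compounds plus 3 SD, cut at about 8.5% in these data, passing the limit was not always enough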;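 further: compound pretreatment 18-22 h then 72 h combined with doxorubicin; 0% = doxorubicin alone and 100% = vehicle without doxorubicin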); conditions: H69AR viability with doxorubicin, CellTiter-Glo luminescence; at 10 µM; stronger effect = higher value
[12] = viability of HCT116 without oncogenic beta-catenin – human colon tumor cells, pilot screen (AID 823;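 active means cell viability at or below a set limit in both duplicate runs, the limit being the all-compound median minus 4 SD, cut at about 23% in these data, passing the limit was not always enough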;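 further: 0% = wells killed by 20 µM Hyamine and 100% = untreated DMSO cell wells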); conditions: HCT116 beta-catenin knockout viability, CellTiter-Glo, 60 h; at 10 µM; stronger effect = lower value
[13] = viability of PTEN-null HCT116 cells – cell-based, HCT116 clonal line, CellTiter-Glo, pilot screen (AID 824;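 active means viability at or below 27.92% in each of two runs, the all-compound median minus 4 SD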;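 further: 0% = 20 µM Hyamine control and 100% = vehicle cell control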); conditions: HCT116 PTEN-deleted viability, 60 h, at 10 µM, stronger effect = lower value
[14] = RAM pathway blockade in budding yeast – dse1pr::URA3 reporter, 5-FOA selection, pilot screen (AID 869;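 active means inhibition over a set limit, the all-compound mean plus 3 SD, in both replicate runs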;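 further: 0% = DMSO wells with no growth and 100% = 10 µM 1-NA-PP1 with full growth; RAM network block rescues cells from 5-FOA so hits raise OD615 growth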); conditions: S. cerevisiae dse1pr::URA3 5-FOA growth, OD615, 2 d; at 10 µM; stronger effect = higher value; strain carries analog-sensitive mutant Cbk1 kinase
[15] = RAM signaling pathway blockade in yeast – S. cerevisiae, Pdr1DBD-CYC8 efflux-inhibited sensitized strain, primary screen (AID 1298;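 active means RAM network inhibition above 8.4% in each of two replicates, 3 SD over the compound average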;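 further: 0% = DMSO untreated cells without growth and 100% = 10 µM 1-NA-PP1 full growth; higher means more yeast growth rescued from 5-FOA killing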); conditions: S. cerevisiae cbk1-as DSE1-URA3 strain, 5-FOA growth OD615, 2 d; at 50 µM; stronger effect = higher value
[16] = H69AR cells + 2 uM doxorubicin, measured here: viability with 2 uM doxorubicin, stronger effect = lower value
[17] = H69AR cells, compound alone cytotoxicity

Sequence of Receptor tyrosine-protein kinase erbB-2 (Homo sapiens) (P04626 whole entry, looked up): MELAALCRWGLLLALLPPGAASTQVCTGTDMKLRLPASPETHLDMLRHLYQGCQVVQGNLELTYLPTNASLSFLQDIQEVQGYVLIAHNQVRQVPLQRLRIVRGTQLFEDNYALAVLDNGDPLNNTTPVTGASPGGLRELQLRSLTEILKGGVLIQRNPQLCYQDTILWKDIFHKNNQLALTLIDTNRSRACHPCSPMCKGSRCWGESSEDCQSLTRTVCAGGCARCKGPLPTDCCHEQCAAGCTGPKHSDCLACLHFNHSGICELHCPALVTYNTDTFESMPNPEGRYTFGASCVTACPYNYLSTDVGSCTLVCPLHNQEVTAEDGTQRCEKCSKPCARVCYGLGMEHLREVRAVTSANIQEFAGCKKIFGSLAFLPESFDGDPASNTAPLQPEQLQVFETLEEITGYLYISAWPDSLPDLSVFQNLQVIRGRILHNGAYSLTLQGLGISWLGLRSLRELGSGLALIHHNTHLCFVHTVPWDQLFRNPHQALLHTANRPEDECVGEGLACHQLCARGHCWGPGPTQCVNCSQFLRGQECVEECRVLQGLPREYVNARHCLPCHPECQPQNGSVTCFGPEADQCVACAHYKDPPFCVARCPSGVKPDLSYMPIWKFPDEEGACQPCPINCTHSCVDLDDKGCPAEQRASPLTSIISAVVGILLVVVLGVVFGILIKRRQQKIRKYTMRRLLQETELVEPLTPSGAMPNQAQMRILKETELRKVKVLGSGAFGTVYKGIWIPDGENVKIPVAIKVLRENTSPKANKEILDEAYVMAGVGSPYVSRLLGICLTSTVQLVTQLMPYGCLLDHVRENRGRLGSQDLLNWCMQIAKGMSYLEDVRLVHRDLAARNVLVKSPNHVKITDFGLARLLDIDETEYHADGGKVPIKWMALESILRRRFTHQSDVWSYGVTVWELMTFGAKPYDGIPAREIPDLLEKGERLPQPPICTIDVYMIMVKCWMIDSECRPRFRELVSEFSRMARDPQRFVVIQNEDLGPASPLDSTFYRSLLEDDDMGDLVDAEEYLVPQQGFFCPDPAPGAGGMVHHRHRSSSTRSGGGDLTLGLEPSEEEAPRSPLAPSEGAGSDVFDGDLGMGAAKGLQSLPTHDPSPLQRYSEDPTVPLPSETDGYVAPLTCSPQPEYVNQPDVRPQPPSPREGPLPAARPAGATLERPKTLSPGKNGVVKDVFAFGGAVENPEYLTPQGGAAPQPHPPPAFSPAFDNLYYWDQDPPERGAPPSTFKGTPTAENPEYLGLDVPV

SMILES	viability [1]	Her2 level [2]	viability [3]	viability [4]	viability [5]	differential viability (reversal) ([6]; H69AR cells + 2 uM doxorubicin)	viability [6, 16]	viability [6, 17]	inhibition [7]	inhibition [8]	growth inhibition [9]	growth inhibition [10]	viability increase [11]	viability [12]	viability [13]	inhibition [14]	RAM network inhibition [15]
CC1CN(c2c3c(nc4ncnn24)CCCC3)CC(C)O1 (stereo not given)	89.5%	88% (inactive)	89.5% (inactive)	102% (inactive)	90.7% (inactive)	4.54% (inactive)	86.2%	90.7%	-4.87% (inactive)	2% (inactive)	3.17% (inactive)	-4.12% (inactive)	-1.41% (inactive)	88.9% (inactive)	90.8% (inactive)	1.57% (inactive)	-1.85% (inactive)
CCOc1ccc(N2CC(C(=O)Nc3ccccc3OC)CC2=O)cc1 (stereo not given)	106%	98% (inactive)	106% (inactive)	110% (inactive)	95.7% (inactive)	9.71% (inactive)	86%	95.7%	-3.87% (inactive)	-3% (inactive)	-7.43% (inactive)	-1.77% (inactive)	-1.73% (inactive)	102% (inactive)	102% (inactive)	1.8% (inactive)	0.63% (inactive)
COc1ccccc1NC(=O)CSc1nnc(Cc2cccn2C)n1-c1ccc(F)cc1	96.5%	86% (inactive)	96.5% (inactive)	95.4% (inactive)	71.8% (inactive)	-13.1% (inactive)	84.9%	71.8%	-4.8% (inactive)	-2.67% (inactive)	-3.11% (inactive)	10.8% (inactive)	-4.45% (inactive)	86.7% (inactive)	86.8% (inactive)	2.05% (inactive)	2.25% (inactive)
COc1ccc(N2CCN(Cc3nc4c(c(=O)n(C)c(=O)n4C)n3Cc3ccccc3C)CC2)cc1	92.5%	81% (inactive)	92.5% (inactive)	94.5% (inactive)	80% (inactive)	25.1% (inactive)	54.9%	80%	-2.4% (inactive)	-2% (inactive)	-12.5% (inactive)	-24.9% (inactive)	-4.52% (inactive)	90.7% (inactive)	77.6% (inactive)	1.29% (inactive)	-0.26% (inactive)
CCOc1ccccc1N(CC(=O)N1CCCCCC1)S(C)(=O)=O	99%	97% (inactive)	99% (inactive)	97.5% (inactive)	99.8% (inactive)	10.3% (inactive)	89.5%	99.8%	-1.3% (inactive)	1.15% (inactive)	-4.37% (inactive)	-10.9% (inactive)	-1.33% (inactive)	91.1% (inactive)	99.4% (inactive)	0.65% (inactive)	3.99% (inactive)
COc1ccc(OC)c(NC(=O)CSc2nnc(Cc3cccn3C)n2-c2ccc(F)cc2)c1	81%	90% (inactive)	81% (inactive)	62.7% (inactive)	85.6% (inactive)	7.76% (inactive)	77.9%	85.6%	3.59% (inactive)	0% (inactive)	4.57% (inactive)	16.1% (inactive)	-5.9% (inactive)	97.1% (inactive)	92% (inactive)	-0.57% (inactive)	2.89% (inactive)
CC(C)CCN(C)C1CCN(S(=O)(=O)c2ccc(F)cc2)CC1	87%	104% (inactive)	87% (inactive)	107% (inactive)	81% (inactive)	-10.5% (inactive)	91.6%	81%	-1.87% (inactive)	-4.33% (inactive)	-7.46% (inactive)	10.4% (inactive)	-2.68% (inactive)	97.6% (inactive)	98.5% (inactive)	0.875% (inactive)	4.65% (inactive)
Cc1c(NC(=O)c2noc3c2CCc2ccccc2-3)c(=O)n(-c2ccccc2)n1C	95.5%	97.5% (inactive)	95.5% (inactive)	102% (inactive)	99.7% (inactive)	-5.54% (inactive)	105%	99.7%	-5.73% (inactive)	-7.21% (inactive)	-3.5% (inactive)	6.45% (inactive)	-0.3% (inactive)	101% (inactive)	102% (inactive)	1.05% (inactive)	4.92% (inactive)
Cc1ccc(N=Cc2ccc(O)cc2O)cc1F	112%	80% (inactive)	112% (inactive)	69.3% (inactive)	81.9% (inactive)	8.83% (inactive)	73.1%	81.9%	-2.34% (inactive)	6.39% (inactive)	-10.6% (inactive)	-25.5% (inactive)	-4.99% (inactive)	76% (inactive)	77.8% (inactive)	0.995% (inactive)	0.31% (inactive)
CCOC(=O)N1CCC(NC(=O)C2CCCN(C(=O)c3cc4sccc4n3C)C2)CC1 (stereo not given)	113%	114% (inactive)	113% (inactive)	82.2% (inactive)	94.8% (inactive)	-0.91% (inactive)	95.7%	94.8%	-2.4% (inactive)	-0.83% (inactive)	-18% (inactive)	-12.6% (inactive)	0.63% (inactive)	96.7% (inactive)	95.7% (inactive)	0.665% (inactive)	0.11% (inactive)
